This is an account of results in PubChem BioAssay (NCI).

Common to all, as to test: NCI-60 one-dose screen, 48 h (100 = growth as untreated, 0 = no growth, -100 = all killed)
Holding throughout (settings): 10 µM unless noted

Experiment [1] relates to T-47D breast.
In experiment [2] the test system is BT-549 breast.
In experiment [3] the test system is SW-620 colon.
The subject of experiment [4] is MCF7 breast.
For experiment [5], the system named is HCC-2998 colon.
Experiment [6] has as its system KM12 colon.
For experiment [7], the system named is HCT-116 colon.

Compounds without any hit were thinned out: in the full panel of roughly 83,000, 20% have a hit.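 Single-dose data. Exposure time 48 hours. Values below 10 considered active.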 A number with no mark means an inactive call. The source made the active and inactive calls.

On to `CCCCCCCCCCCCCCCCCCOc1ccccc1CC(=O)NCC[N+]1(C)CCCCC1`, for which the growth in experiment [1] was 75.3%; in experiment [2], 74.9%; in experiment [3] it was 63.8%; in experiment [4], 53.3%; in experiment [5], 32.2%; in experiment [6], 28.8%.
As to `CNC(=O)c1cc(Oc2cccc3nc(NC(=O)Nc4cc(C(F)(F)F)ccc4Cl)ccc23)ccn1`, the growth in experiment [1] is 78.1%; in experiment [2], 85%; in experiment [3], 112%; in experiment [7] it was 60.1%; in experiment [6] it was 96.7%.
Regarding `CCCCCCCCCCCCCOC(=O)c1c(C)[nH]c(/C=C2\N=C(c3ccc[nH]3)C=C2OC)c1C`, the growth in experiment [1] is 27.2%; in experiment [2], 51.5%; in experiment [3], 3.08% (active); in experiment [4], 12.2%; in experiment [7], 11.3%; in experiment [5], 22.8%. For the same molecule, the growth in experiment [6] was 12.7%.
As for `O=C(/C=C/C12c3ccccc3C(c3ccccc31)C1C(=O)NC(=O)C12)c1ccc(Br)cc1` (stereo not drawn), the growth in experiment [1] is 36.8%; in experiment [2], 46.1%; in experiment [3], 15.3%; in experiment [4], 10.1%; in experiment [7], 26.6%; in experiment [5], 95.3%. In experiment [6], the growth was 55.5%.
Turning to `O=C1/C(=C/c2ccccn2)NC(=S)N1c1ccccc1Cl`, the growth in experiment [1] was 44.1%; in experiment [2] it was 83.8%; in experiment [3], 37.9%; in experiment [4], 32.9%; in experiment [7] it was 12.2%; in experiment [5], 85.9%. The growth in experiment [6] is 67.4%.
As to `NNCCc1ccc(NC(=O)CCCc2ccc(C(=O)Nc3ccccc3N)cc2)cc1`, the growth was 28.7% in experiment [1]; 71% in experiment [2]; 57.5% in experiment [3]; 41.6% in experiment [7]; 92.4% in experiment [5]; 81.5% in experiment [6].
